# Reference: PubChem BioAssay (Tox21)
# Results filed as inconclusive are left out. Calls of active or inactive are those of the source. The call rests on the fitted dose curve.
# Target: Acetylcholinesterase (Homo sapiens) (UniProt P22303)
# Assay: Acetylcholinesterase (AChE) small molecule antagonists: fluorescence cell-based qHTS assay (AID 1347398); further: nearly all actives have a fitted effect of over 50% in size
# Settings: SH-SY5Y cells; Potency: AChE activity; outcome: AChE activity; series mostly up to 115 µM; activity change, negative = inhibition: at the top concentration
# How it was run: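 SH-SY5Y cells (2000/well), attached overnight, incubated with compound 30 min at 37 C. Acetylthiocholine plus Thiolite Green then added for 40 min at room temperature. Thiocholine fluorescence (Ex/Em 490/520 nm) reports cellular AChE activity.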
# On the % scale 0 is the no-effect control and ±100 the full control effect.
# Acetylcholinesterase (Homo sapiens), sequence (P22303 whole entry, looked up): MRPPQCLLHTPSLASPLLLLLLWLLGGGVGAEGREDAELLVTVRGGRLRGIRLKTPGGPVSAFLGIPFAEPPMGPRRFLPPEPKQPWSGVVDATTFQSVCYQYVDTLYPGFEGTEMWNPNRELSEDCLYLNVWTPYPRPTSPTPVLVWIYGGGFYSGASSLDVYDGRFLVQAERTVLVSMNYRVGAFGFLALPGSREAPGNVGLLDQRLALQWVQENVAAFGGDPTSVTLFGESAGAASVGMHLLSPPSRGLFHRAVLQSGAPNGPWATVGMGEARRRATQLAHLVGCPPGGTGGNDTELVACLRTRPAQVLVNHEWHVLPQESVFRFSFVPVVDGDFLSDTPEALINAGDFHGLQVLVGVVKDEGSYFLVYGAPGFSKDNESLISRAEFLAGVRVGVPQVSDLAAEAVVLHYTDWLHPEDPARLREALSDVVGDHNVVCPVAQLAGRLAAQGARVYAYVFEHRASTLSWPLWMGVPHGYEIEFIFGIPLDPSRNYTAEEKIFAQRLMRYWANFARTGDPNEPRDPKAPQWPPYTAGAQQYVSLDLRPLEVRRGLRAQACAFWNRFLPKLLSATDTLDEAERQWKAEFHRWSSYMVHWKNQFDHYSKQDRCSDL
Compound,"activity change, negative = inhibition",Potency
Nc1ccc(S(=O)(=O)O)cc1,-3.97% (inactive),–
Oc1c(Cl)cc(Cl)cc1Sc1cc(Cl)cc(Cl)c1O,16.8% [at 53.7 µM] (inactive),–
O=C(O)Cc1c[nH]c2ccccc12,–,inactive
c1ccc2[nH]c(-c3cscn3)nc2c1,–,inactive
O=C(O)CC(=O)C(=O)O,2.49% (inactive),–
Cc1cccc(Oc2ccccc2)c1,3.74% (inactive),–
O=c1[nH]c(=O)n([C@H]2C[C@H](O)[C@@H](CO)O2)cc1F,-2.65% [at 53.7 µM] (inactive),–
Cc1ccc(O)c(C(=O)c2ccccc2)c1,-1.47% (inactive),–
CCC(=O)OC,3.08% (inactive),–
CCCCCCCCCCCCOCCO,–,inactive
CN1Cc2c(N)cccc2C(c2ccccc2)C1 (stereo not given),–,inactive
CC1(C)O[C@H]2CC(=O)OC[C@]23[C@H]2CC[C@@]4(C)[C@H](c5ccoc5)OC(=O)[C@H]5O[C@]54[C@]2(C)C(=O)C[C@@H]13,1.37% [at 53.7 µM] (inactive),–
CO[C@@]1(NC(=O)C(C(=O)O)c2ccc(O)cc2)C(=O)N2C(C(=O)O)=C(CSc3nnnn3C)CO[C@@H]21 (stereo not given in full),25.8% [at 53.7 µM] (inactive),–
Oc1c(Cl)cc(Cl)c(Cl)c1Cl,–,inactive
O=C1CCCCC1C1CCCCC1 (stereo not given),1.39% (inactive),–
O=C(c1ccccc1O)c1ccccc1O,-1.41% (inactive),–
O=C(c1ccc(O)cc1)c1ccc(Cl)cc1,-13.4% (inactive),–
CC(=O)OCC(=O)[C@@]1(O)CC[C@H]2[C@@H]3CCC4=CC(=O)CC[C@]4(C)[C@H]3C(=O)C[C@@]21C,1.99% [at 53.7 µM] (inactive),–
Nc1ccc(/C=C/c2ccc(N)cc2S(=O)(=O)O)c(S(=O)(=O)O)c1,2.35% [at 0.439 µM] (inactive),–
CCn1c2ccccc2c2cc([N+](=O)[O-])ccc21,-11.6% (inactive),–

Compound,"activity change, negative = inhibition",Potency
c1ccc2sc(SSN3CCOCC3)nc2c1,-15.8% (inactive),–
C=C[Si]1(C)O[Si](C)(C=C)O[Si](C)(C=C)O[Si](C)(C=C)O1 (stereo not given),-7.34% (inactive),–
CCO[Si](CCCCl)(OCC)OCC,-0.0694% (inactive),–
CCN(CC)C(=O)c1cccc(C)c1,–,inactive
CCc1ccc(CCOc2ccc(CC3SC(=O)NC3=O)cc2)nc1 (stereo not given),–,inactive
COc1cc(NS(=O)(=O)c2ccc(N)cc2)nc(OC)n1,13% [at 53.7 µM] (inactive),–
Cc1oc(C)c(C(=O)Nc2ccccc2)c1C,9.22% (inactive),–
CN(C)c1cc(NC(=O)CNC(C)(C)C)c(O)c2c1C[C@H]1C[C@H]3[C@H](N(C)C)C(=O)C(C(N)=O)=C(O)[C@@]3(O)C(=O)C1=C2O,-13.8% [at 53.7 µM] (inactive),–
O=Cc1cccc([N+](=O)[O-])c1,-1.73% (inactive),–
O=[N+]([O-])c1ccccc1Nc1ccccc1,-23.7% (inactive),–
CC(C)(C)c1nnc(NS(=O)(=O)c2ccccc2)s1,7.69% [at 53.7 µM] (inactive),–
C1COCO1,5.8% (inactive),–
O=C(O)c1cccc(C(=O)O)n1,1.03% (inactive),–
COS(=O)(=O)O,1.32% (inactive),–
CCc1oc2ccccc2c1C(=O)c1cc(Br)c(O)c(Br)c1,-8.86% [at 53.7 µM] (inactive),–
CC(Cl)COP(=O)(OCC(C)Cl)OCC(C)Cl (stereo not given),0.431% (inactive),–
CC1(C)CC(OC(=O)CCCCCCCCC(=O)OC2CC(C)(C)NC(C)(C)C2)CC(C)(C)N1,-14.4% [at 23.8 µM] (inactive),–
COc1cc2ncnc(Nc3cccc(Cl)c3)c2cc1OC,1.23% [at 23.8 µM] (inactive),–
CC(C)Nc1cccnc1N1CCN(C(=O)c2cc3cc(NS(C)(=O)=O)ccc3[nH]2)CC1,-10.5% [at 53.7 µM] (inactive),–
CCOC(=O)Cn1c(=O)sc2cccc(Cl)c21,-0.589% (inactive),–

# Target: Acetylcholinesterase (Homo sapiens) (UniProt P22303)
# Assay: Acetylcholinesterase (AChE) small molecule antagonists: enzyme-based qHTS assay with human liver microsomes (AID 1347399); further: nearly all actives have a fitted effect of over 60% in size
# Settings: Potency: qHTS inhibition; outcome: qHTS inhibition; series mostly up to 115 µM; activity change, negative = inhibition: at the top concentration
# How it was run: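 Recombinant human AChE (50 mU/mL in the enzyme mix) and human liver microsomes (0.25 mg/mL final) were preincubated with compound and NADPH (0.25 mg/mL final) for 30 min at 37 C. Acetylthiocholine/DTNB was then added; thiocholine was read colorimetrically after 10 min at room temperature.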
Compound,"activity change, negative = inhibition",Potency
Nc1ccc(S(=O)(=O)O)cc1,0.157% (inactive),–
Oc1c(Cl)cc(Cl)cc1Sc1cc(Cl)cc(Cl)c1O,–,inactive
O=C(O)Cc1c[nH]c2ccccc12,–,inactive
c1ccc2[nH]c(-c3cscn3)nc2c1,–,inactive
O=C(O)CC(=O)C(=O)O,-0.471% (inactive),–
Cc1cccc(Oc2ccccc2)c1,0.226% (inactive),–
O=c1[nH]c(=O)n([C@H]2C[C@H](O)[C@@H](CO)O2)cc1F,0.169% [at 53 µM] (inactive),–
Cc1ccc(O)c(C(=O)c2ccccc2)c1,0.815% (inactive),–
CCC(=O)OC,1.52% (inactive),–
CCCCCCCCCCCCOCCO,–,inactive
CN1Cc2c(N)cccc2C(c2ccccc2)C1 (stereo not given),–,inactive
CC1(C)O[C@H]2CC(=O)OC[C@]23[C@H]2CC[C@@]4(C)[C@H](c5ccoc5)OC(=O)[C@H]5O[C@]54[C@]2(C)C(=O)C[C@@H]13,-0.953% [at 53 µM] (inactive),–
CO[C@@]1(NC(=O)C(C(=O)O)c2ccc(O)cc2)C(=O)N2C(C(=O)O)=C(CSc3nnnn3C)CO[C@@H]21 (stereo not given in full),-0.59% [at 53 µM] (inactive),–
Oc1c(Cl)cc(Cl)c(Cl)c1Cl,–,inactive
O=C1CCCCC1C1CCCCC1 (stereo not given),0.522% (inactive),–
O=C(c1ccccc1O)c1ccccc1O,-2.15% (inactive),–
O=C(c1ccc(O)cc1)c1ccc(Cl)cc1,3.13% (inactive),–
CC(=O)OCC(=O)[C@@]1(O)CC[C@H]2[C@@H]3CCC4=CC(=O)CC[C@]4(C)[C@H]3C(=O)C[C@@]21C,-0.0869% [at 53 µM] (inactive),–
Nc1ccc(/C=C/c2ccc(N)cc2S(=O)(=O)O)c(S(=O)(=O)O)c1,-0.084% [at 0.435 µM] (inactive),–
CCn1c2ccccc2c2cc([N+](=O)[O-])ccc21,1.45% (inactive),–

Compound,"activity change, negative = inhibition",Potency
c1ccc2sc(SSN3CCOCC3)nc2c1,–,inactive
C=C[Si]1(C)O[Si](C)(C=C)O[Si](C)(C=C)O[Si](C)(C=C)O1 (stereo not given),-0.458% (inactive),–
CCO[Si](CCCCl)(OCC)OCC,0.156% (inactive),–
CCN(CC)C(=O)c1cccc(C)c1,–,inactive
CCc1ccc(CCOc2ccc(CC3SC(=O)NC3=O)cc2)nc1 (stereo not given),–,inactive
COc1cc(NS(=O)(=O)c2ccc(N)cc2)nc(OC)n1,0.144% [at 53 µM] (inactive),–
Cc1oc(C)c(C(=O)Nc2ccccc2)c1C,0.458% (inactive),–
CN(C)c1cc(NC(=O)CNC(C)(C)C)c(O)c2c1C[C@H]1C[C@H]3[C@H](N(C)C)C(=O)C(C(N)=O)=C(O)[C@@]3(O)C(=O)C1=C2O,0% [at 53 µM] (inactive),–
O=Cc1cccc([N+](=O)[O-])c1,0.262% (inactive),–
O=[N+]([O-])c1ccccc1Nc1ccccc1,4.98% (inactive),–
CC(C)(C)c1nnc(NS(=O)(=O)c2ccccc2)s1,-1.18% [at 53 µM] (inactive),–
C1COCO1,-0.223% (inactive),–
O=C(O)c1cccc(C(=O)O)n1,1.4% (inactive),–
COS(=O)(=O)O,3.19% (inactive),–
CCc1oc2ccccc2c1C(=O)c1cc(Br)c(O)c(Br)c1,1.61% [at 53 µM] (inactive),–
CC(Cl)COP(=O)(OCC(C)Cl)OCC(C)Cl (stereo not given),0.59% (inactive),–
CC1(C)CC(OC(=O)CCCCCCCCC(=O)OC2CC(C)(C)NC(C)(C)C2)CC(C)(C)N1,0.16% [at 23.6 µM] (inactive),–
COc1cc2ncnc(Nc3cccc(Cl)c3)c2cc1OC,1.05% [at 23.6 µM] (inactive),–
CC(C)Nc1cccnc1N1CCN(C(=O)c2cc3cc(NS(C)(=O)=O)ccc3[nH]2)CC1,0.277% [at 53 µM] (inactive),–
CCOC(=O)Cn1c(=O)sc2cccc(Cl)c21,-2.37% (inactive),–
